Compounds with a hit are over-represented: about 1.8% of the library has one in this group of screens.
RAD54 inh: inhibitors of human RAD54 branch migration, primary screen, biochemical, fluorescence, single point; inhibition, % at 10.4 µM; 360,000 compounds, 0.14% hits; RAD54 Holliday junction branch migration, FAM/BHQ fluorescence; DNA repair and recombination protein RAD54-like (Homo sapiens), Q92698;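 active = mean normalized replicate activity at least 40 and at least half of replicates scoring 40 or more; inconclusive = only one of the two criteria met; inactive = mean below 40 and under half of replicates reaching 40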;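 note: inhibitors cause a drop in the FAM fluorescence signal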
LGR2 antag: inhibitors of bursicon-induced LGR2 CRE-luciferase signal, primary screen, cell-based, HEK293, CRE-luciferase reporter, bursicon stimulation | 380,000 compounds, 0.35% hits | Drosophila bursicon receptor LGR2 (rickets) | inhibition, % at 9.99 µM | bursicon-stimulated, 4 h;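 active = drop in luminescence signal, shown as inhibition above about 50% in the replicate tests, limit read from the data, passing the limit was not always enough; inconclusive = probably only some replicates passing the limit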;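 note: agonist challenge used bursicon conditioned medium at about half maximal strength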
RAD52 anneal inh: RAD52 DNA annealing inhibitors, primary screen, biochemical, FRET, single point, set 2 | DNA repair protein RAD52 homolog (Homo sapiens), P43351 | recombinant RAD52 DNA annealing, FRET fluorescence | inhibition, % at 18.7 µM | 360,000 compounds, 0.46% hits | AID 651710, 2012;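 active = every replicate showing at least 50% inhibition; inconclusive = mean inhibition at least 50% but not in every replicate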
Target sequence (P43351 whole entry, looked up): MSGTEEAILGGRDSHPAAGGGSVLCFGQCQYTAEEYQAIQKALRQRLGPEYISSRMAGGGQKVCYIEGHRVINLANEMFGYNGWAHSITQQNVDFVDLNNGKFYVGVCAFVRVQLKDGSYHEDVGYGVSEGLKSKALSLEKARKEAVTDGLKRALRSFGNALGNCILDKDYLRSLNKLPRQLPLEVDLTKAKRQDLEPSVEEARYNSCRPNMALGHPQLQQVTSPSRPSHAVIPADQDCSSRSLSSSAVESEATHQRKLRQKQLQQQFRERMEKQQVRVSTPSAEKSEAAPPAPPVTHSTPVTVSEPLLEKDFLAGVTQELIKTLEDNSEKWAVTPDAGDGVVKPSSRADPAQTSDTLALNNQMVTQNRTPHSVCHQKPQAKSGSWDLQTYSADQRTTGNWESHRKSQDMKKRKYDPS
CFTR F508del cor: F508del CFTR correction, initial screen, CFBE line, single point | activity (quench increase), % at 7.58 µM | 350,000 compounds, 0.36% hits | CFBE cells, YFP halide quenching; stimulated with forskolin plus potentiator P3; % fluorescence drop versus neutral controls;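 active = mean added fluorescence quench of at least 8% versus neutral control, with both replicates also reaching 8%; inconclusive = only one of the mean or replicate conditions met; inactive = mean below 8% and not both replicates reaching 8%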;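 note: cells transiently co-express mutant CFTR-F508del with the halide-sensitive YFP; corrector assay measuring rescue of mutant channel to the surface after 24 h compound exposure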
INS-1E GSIS act: GLuc luminescence reporter in INS-1E cells, primary screen for activators of glucose-dependent secretion of insulin; 370,000 compounds, 0.61% hits; INS-1E GLuc reporter insulin secretion, 2-3 h; activation, % at 16.6 µM; AID 743287, 2014;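 active = lowest replicate activation of at least 40%, so every replicate reaches that level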
EWS-Fli block: EWS/Fli-driven NR0B1 reporter inhibitors, primary screen, A673 cells, NR0B1 luciferase, luminescence, MLPCN library; viability-normalised; inhibition, % at 12.6 µM; 350,000 compounds, 0.67% hits; AID 651661, 2012;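 active = mean inhibition of at least 50% after viability correction, with every replicate also passing that limit; inconclusive = mean reaches 50% but only one of two replicates passes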;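 note: firefly luciferase signal divided by Alamar Blue viability fluorescence both relative to DMSO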
Large screens that a line does not name were inactive; ! = a repeat was not active.

Cc1ccccc1C[n+]1cccc2ccccc21	none
COc1ccc(NC(=O)c2sc3nc(N4CCOCC4)c4c(c3c2N)CC(C)(C)OC4)cc1	none
CCCN(C)C[C@H]1OCCCC[C@H](C)Oc2ccc(NC(=O)Nc3ccc(F)cc3)cc2C(=O)N([C@@H](C)CO)C[C@H]1C	none (no result: RAD54 inh, RAD52 anneal inh)
COc1ccccc1-c1nnc2sc(COc3ccc(Cl)cc3)nn12	none (no result: RAD52 anneal inh, CFTR F508del cor, EWS-Fli block)
Cc1cnc(NC(=O)C2CC(=O)N(c3cccc(Cl)c3)C2)s1 (stereo not drawn)	LGR2 antag 79 (no result: EWS-Fli block)
CCCn1nc(C(=O)NC2CC2)c2ccccc2c1=O	INS-1E GSIS act 52.0
CC1CC(C)CN(C(=O)Cn2nnc(-c3ccc(Br)cc3)n2)C1 (stereo not drawn)	none
COc1ccccc1S(=O)(=O)Nc1ccc2c(c1)OC[C@H](C)NC[C@@H](C)[C@H](OC)CN(C)C2=O	none
CCOc1cc(C(=O)N(C)CC(=O)Nc2cccc3ccccc23)ccc1OC	INS-1E GSIS act 57 (no result: RAD54 inh)
COc1ccc(/C=N/n2cnc3c([nH]c4ccc(C)cc43)c2=O)cc1CN1CCCC1	EWS-Fli block 59
Cc1cccc2nc(-c3ccco3)c(Nc3ccccc3)n12	INS-1E GSIS act 41
O=C1Nc2ccccc2-n2nnnc2C1N1CCN(c2ccccn2)CC1 (stereo not drawn)	INS-1E GSIS act 101.0 (no result: RAD54 inh)
CC(C)Cn1c2c(c(=O)[nH]c1=O)C(C(F)(F)F)(C(F)(F)F)N=C(CCC1CCCCC1)N2	INS-1E GSIS act 54.5 (no result: RAD52 anneal inh, CFTR F508del cor, EWS-Fli block)
COc1ccc(Cl)cc1NC(=O)CN(C)CC(=O)Nc1ccccc1N1CCOCC1	EWS-Fli block 62.1 (no result: RAD54 inh)
C[C@@H]1CN([C@@H](C)CO)C(=O)c2cc(N(C)C)ccc2O[C@@H](C)CCCCO[C@H]1CN(C)Cc1ccc(C(=O)Nc2ccccc2N)cc1	none (no result: RAD54 inh, LGR2 antag, RAD52 anneal inh, CFTR F508del cor, EWS-Fli block)
c1cn2cc(-c3ccc(CN4CCOCC4)cc3)ccc2n1	INS-1E GSIS act 55.0
CCOc1cc(N2CCOCC2)c(OCC)cc1NC(=O)CN1C(=O)NC(C)(C2CC2)C1=O (stereo not drawn)	none (no result: RAD54 inh)
Cn1nnnc1SCSc1nnnn1C	none (no result: LGR2 antag, RAD52 anneal inh, CFTR F508del cor, INS-1E GSIS act, EWS-Fli block)
CC1(C(=O)NS(=O)(=O)Cc2ccccc2)CCN1C(=O)c1ccc(C2CCCCC2)cc1 (stereo not drawn)	none
CCNc1nc(NC(C)CC)nc(Oc2ccc(=O)[nH]n2)n1 (stereo not drawn)	none
CCOC(=O)c1cnc2ccc(OCC)cc2c1N1CCN(c2ccccc2)CC1	INS-1E GSIS act 71 (no result: LGR2 antag, RAD52 anneal inh, CFTR F508del cor, EWS-Fli block)
COc1cc(-c2nc(C(F)(F)F)c(OC)o2)cc(OC)c1OC	none (no result: CFTR F508del cor)
COc1ccccc1NC(=O)c1oc2ccccc2c1NC(=O)c1cc(OC)c(OC)c(OC)c1	EWS-Fli block 60.3
CN(N=Cc1ccccc1O)c1ccc2ccccc2n1	none (no result: INS-1E GSIS act)
O=C(Nc1cccc(S(=O)(=O)C(F)(F)F)c1)[C@@H]1O[C@H](CO)[C@@H](O)[C@H]1O	INS-1E GSIS act 43
O=S1(=O)CC(N2CCCCC2)CN1Cc1cn(Cc2cccc(Cl)c2)nn1 (stereo not drawn)	none (no result: RAD54 inh)
COc1cccc2oc3ccc(C#CC4(N)CCCCC4)cc3c(=O)c12	RAD54 inh 50.7
COc1ccc([C@@]23Oc4cc(OC)cc(OC)c4[C@]2(O)[C@H](O)[C@H](C(=O)N(C)C)[C@H]3c2ccccc2)cc1	LGR2 antag 99.2 (no result: RAD54 inh)
C1CCC(C(CC2CCCCN2)C2CCCCC2)CC1 (stereo not drawn)	LGR2 antag 57.9!, CFTR F508del cor 9.9!, INS-1E GSIS act 103.6, EWS-Fli block inconclusive
C[C@H]1CCCCO[C@H](CN(C)C(=O)C2CCCCC2)[C@@H](C)CN([C@@H](C)CO)C(=O)c2cc(NS(=O)(=O)c3ccc(Cl)cc3)ccc2O1	EWS-Fli block 54
Cc1ccc(CSc2nnc(-c3ccc(S(=O)(=O)N4CCCC4)cc3)o2)cc1	none (no result: LGR2 antag, RAD52 anneal inh, CFTR F508del cor, INS-1E GSIS act, EWS-Fli block)
Cc1c(C(=O)OC2CCCCC2)sc2nc[nH]c(=O)c12	none (no result: RAD52 anneal inh, CFTR F508del cor, EWS-Fli block)
O=C(/C=C/Nc1ccc(F)cc1F)c1ccco1	LGR2 antag inconclusive, EWS-Fli block 65 (no result: RAD54 inh)
CCN(CC)C(=O)COc1ccc(S(=O)(=O)N2CCCC2)cc1	none
COP(=O)(OC)c1nc(-c2cccc3ccccc23)oc1N1CCCCC1	none (no result: LGR2 antag)
COc1ccc(S(=O)(=O)Nc2ccc3c(c2)C(=O)N([C@@H](C)CO)C[C@H](C)[C@H](CN(C)Cc2ccc(Cl)c(Cl)c2)OCCCC[C@@H](C)O3)cc1	CFTR F508del cor 8.0 (no result: RAD52 anneal inh)
COc1ccc(CC(=O)Nc2cc(S(=O)(=O)N3CCOCC3)ccc2N2CCOCC2)cc1	none (no result: RAD54 inh)
COc1ccc(NC(=O)CSc2ccc(-c3cccnc3)nn2)cc1	none (no result: INS-1E GSIS act)
COc1cc2cc(OC(C)=O)c3cc4c(cc3c2c(OC)c1OC)OCO4	none (no result: RAD54 inh)
CC(=O)N1CCN(c2nnc(-c3ccccc3)c3ccccc23)CC1	INS-1E GSIS act 40
CC(C)c1ccc(NC(=O)CN2C(=O)NC3(CCCCCCC3)C2=O)cc1	CFTR F508del cor 9.5 (no result: INS-1E GSIS act)
Cc1cc(N2CCN(C3CCCCC3)CC2)n2nc(C)nc2n1	none
COC(=O)C(C(=O)OC)C(CC(=O)c1ccc(C)cc1)c1cc(OC)c(OC)c(OC)c1 (stereo not drawn)	none
COc1cc(-c2nccc3cc4c(cc23)OCO4)cc(OC)c1OC	CFTR F508del cor 9.2 (no result: INS-1E GSIS act)
c1ccc(-c2nnc3ccc(N4CCC5(CC4)OCCO5)nn23)cc1	INS-1E GSIS act 61 (no result: RAD52 anneal inh, CFTR F508del cor, EWS-Fli block)
COCCn1c(C)cc(C(=O)CSc2nnnn2C2CCCC2)c1C	LGR2 antag 80, EWS-Fli block 82
CCOC(=O)Nc1cccc(OCC(=O)Nc2ccc3c(c2)CCC3)c1	INS-1E GSIS act 44.9
COc1cccc(CN2CC(C(=O)N(C)Cc3nc4ccc(F)cc4[nH]3)CCC2=O)c1 (stereo not drawn)	none
COc1ccc(/C=N/n2c(=O)[nH]c3c([nH]c4ccc(F)cc43)c2=O)cc1CN1CCCCC1	none
O=C1NC(=O)C2(N1)c1ccccc1-c1ccccc12	none (no result: RAD54 inh)
O=C(COC(=O)c1cc([N+](=O)[O-])ccc1Cl)NC1CCCC1	none
CCSc1nnc(NC(=O)c2csc(C)c2)s1	INS-1E GSIS act 99 (no result: RAD52 anneal inh, CFTR F508del cor, EWS-Fli block)
O=C(COc1coc(CN2CCc3ccccc3C2)cc1=O)Nc1ccccc1F	none
COc1ccc(NC(=O)c2sc3nc(N4CCOCC4)c4c(c3c2N)CC(C)(C)OC4)c(OC)c1	INS-1E GSIS act 127
COc1cc(CN2CC3(CN(C)C3)c3c([nH]c4cc(OC)ccc34)[C@H]2CO)cc(OC)c1	none (no result: RAD54 inh)
C[C@@H]1CN([C@H](C)CO)C(=O)c2cc(NS(=O)(=O)c3cn(C)cn3)ccc2O[C@@H](C)CCCCO[C@H]1CN(C)S(=O)(=O)c1cccs1	none (no result: RAD54 inh)
COc1ccc2c3c([nH]c2c1)[C@@H](CO)N(C(=O)CN(C)C)CC31CN(CC2CC2)C1	RAD52 anneal inh 56 (no result: RAD54 inh)
